From PubChem BioAssay (NCI)
About 79,000 compounds went through this panel and 15% of them were active in at least one assay; those are over-represented in the sample as a whole. Cut-off read from the data, not from the text of the source: active = growth inhibition above about 70%; inactive = the rest.

Assays:
[1] = NCI Yeast Anticancer Drug Screen. Data for the mec2-1 strain (AID 157); details: S. cerevisiae mec2-1 strain, at 50.0 µM, stronger effect = higher value
Outline: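 mec2-1 yeast strain, carrying an alteration in DNA damage repair or cell cycle control, was exposed to compounds; growth inhibition was measured relative to vehicle-treated controls.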

[2] = NCI Yeast Anticancer Drug Screen. Data for the sgs1 mgt1 strain (AID 161);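 note: 0% = growth of cultures given vehicle only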; details: S. cerevisiae sgs1 mgt1 strain, at 50.0 µM, stronger effect = higher value
Outline: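 Compounds are added to genetically altered yeast, and growth is compared with cultures given vehicle alone to give percent inhibition.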

[3] = NCI Yeast Anticancer Drug Screen. Data for the cln2 rad14 strain (AID 165);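 note: 0% = growth equal to vehicle treated cultures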; details: S. cerevisiae cln2 rad14 strain, at 50.0 µM, stronger effect = higher value
Outline: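 Yeast carrying cln2 and rad14 alterations (cell cycle control and DNA damage repair) were exposed to compounds. Growth inhibition was measured against vehicle-treated controls.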

[4] = NCI Yeast Anticancer Drug Screen. Data for the bub3 strain (AID 167); details: S. cerevisiae bub3 mutant strain, at 50.0 µM, stronger effect = higher value
Outline: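 Growth of a checkpoint-deficient yeast mutant is measured after compound exposure. Values represent inhibition relative to vehicle.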

[5] = NCI Yeast Anticancer Drug Screen. Data for the mlh1 rad18 strain (AID 175); details: S. cerevisiae mlh1 rad18 strain growth inhibition; at 50.0 µM; stronger effect = higher value
Outline: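 Growth inhibition of the yeast strain was measured after compound exposure and expressed relative to vehicle-treated controls. The strain carries defined defects in DNA damage repair.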

Measured: growth inhibition

Cn1c2ccccc2c2nn3cnnc3nc21
inactive: [1] 41.3% | [2] -3.3% | [3] 25.5% | [4] 22.1% | [5] -1.95%
